# Measurements published in PubChem BioAssay (EPA / NIEHS).
# The source made the active and inactive calls. Rule for the calls: active = hit-call score of the fitted dose curve at least 0.9, where 1 is the maximum; inactive = score below 0.9.
# How the values were obtained:
# [1] = read-out: Urokinase-type plasminogen activator receptor (uPAR), PLAUR (gene 5329); assay: BSK_4H_uPAR: BioMAP Diversity Plus: 4H Assay for Urokinase-type plasminogen activator receptor (uPAR) Biomarker Activity (AID 2283030); settings: primary human endothelial cells (HUVEC); actives raise or lower the signal
# Summary of the method: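 Human umbilical vein endothelial cells in the 4H system, 24 h after chemical dosing. Cell-surface uPAR measured by ELISA, fitted in both directions versus DMSO; cytotoxicity checked by SRB total protein in parallel cultures.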
# [2] = read-out: Vascular endothelial growth factor receptor 2 (Homo sapiens) (UniProt P35968); assay: BSK_4H_VEGFRII: BioMAP Diversity Plus: 4H Assay for Vascular endothelial growth factor receptor 2 (VEGFR2) Biomarker Activity (AID 2283031); settings: primary human endothelial cells (HUVEC); actives raise or lower the signal
# Summary of the method: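 Primary human umbilical vein endothelial cells (4H system), 24 h exposure; cell-surface VEGFR2 measured by ELISA. Bidirectional fitting versus DMSO; cytotoxicity checked in parallel by SRB total-protein staining.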
# [3] = read-out: Human Leukocyte Antigen - DR isotype (HLADR), HLA-DRA (gene 3122); assay: BSK_BE3C_HLADR: BioMAP Diversity Plus: BE3C Assay for Human Leukocyte Antigen - DR isotype (HLADR) Biomarker Activity (AID 2283032); settings: primary human bronchial epithelial cells; actives raise or lower the signal
# Summary of the method: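 Cell-surface HLA-DR ELISA readout at 24 h after dosing in the BE3C primary human lung bronchial epithelial system; gain or loss of signal against DMSO, with parallel sulforhodamine B staining of total protein for overt cytotoxicity.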
# [4] = read-out: Vascular cell adhesion molecule 1 (VCAM1), VCAM1 (gene 7412); assay: BSK_4H_VCAM1: BioMAP Diversity Plus: 4H Assay for Vascular cell adhesion molecule 1 (VCAM1) Biomarker Activity (AID 2283033); settings: primary human endothelial cells (HUVEC); actives raise or lower the signal;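 for outcome: cell-surface VCAM-1 protein measured by ELISA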
# Summary of the method: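 VCAM-1 ELISA read 24 h after chemical dosing of HUVEC in the BioMAP 4H system, with gain or loss of signal fitted relative to DMSO. Parallel SRB staining (560 nm) checked overt cytotoxicity.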
# [5] = read-out: Interferon-gamma inducible Protein 10 (IP10), CXCL10 (gene 3627); assay: BSK_BE3C_IP10: BioMAP Diversity Plus: BE3C Assay for Interferon-gamma inducible Protein 10 (IP10) Biomarker Activity (AID 2283034); settings: primary human bronchial epithelial cells; actives raise or lower the signal
# Summary of the method: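 IP-10 quantified by ELISA in human primary bronchial epithelial cell cultures at 24 hours post-dosing. Gain or loss of signal fitted relative to DMSO; parallel SRB staining assessed overt cytotoxicity.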
# [6] = read-out: Transforming growth factor beta 1 (TGFb1), TGFB1 (gene 7040); assay: BSK_BE3C_TGFb1: BioMAP Diversity Plus: BE3C Assay for Transforming growth factor beta 1 (TGFb1) Biomarker Activity (AID 2283036;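 note: TGF-b1 protein level measured by ELISA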); settings: primary human bronchial epithelial cells; actives raise or lower the signal
# Summary of the method: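 ELISA readout of TGF-b1 from human lung bronchial epithelial primary cells, taken 24 h post-treatment. Gain or loss of signal fitted relative to DMSO baseline, with parallel SRB staining for overt cytotoxicity.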
# [7] = read-out: Plasminogen activator inhibitor-1 (PAI1), SERPINE1 (gene 5054); assay: BSK_BE3C_PAI1: BioMAP Diversity Plus: BE3C Assay for Plasminogen activator inhibitor-1 (PAI1) Biomarker Activity (AID 2283037); settings: primary human bronchial epithelial cells; actives raise or lower the signal
# Summary of the method: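 PAI-1 was measured by ELISA in human primary bronchial epithelial cultures 24 h after chemical dosing, with cytotoxicity checked by SRB total-protein staining in parallel cultures. Activity was fitted in both directions relative to DMSO.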
# [8] = read-out: urokinase plasminogen activator (uPA), PLAU (gene 5328); assay: BSK_BE3C_uPA: BioMAP Diversity Plus: BE3C Assay for urokinase plasminogen activator (uPA) Biomarker Activity (AID 2283038); settings: primary human bronchial epithelial cells; actives raise or lower the signal;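 for outcome: uPA protein level quantified by ELISA in cell cultures; uPA read one day after compound addition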
# Summary of the method: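 Primary human bronchial epithelial cells, uPA measured by ELISA 24 h after dosing. Bidirectional change relative to DMSO; cytotoxicity checked in parallel cultures by sulforhodamine B total-protein staining.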
# [9] = read-out: Urokinase-type plasminogen activator receptor (uPAR), PLAUR (gene 5329); assay: BSK_BE3C_uPAR: BioMAP Diversity Plus: BE3C Assay for Urokinase-type plasminogen activator receptor (uPAR) Biomarker Activity (AID 2283039); settings: primary human bronchial epithelial cells; actives raise or lower the signal;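 for outcome: cells exposed to compound for one day before measurement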
# Summary of the method: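 uPAR levels were measured by ELISA after 24 h compound treatment of primary human bronchial epithelial cells, fitted in both directions relative to DMSO. Parallel SRB staining served as the cytotoxicity read-out.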
# [10] = read-out: Interleukin-6 (IL6), IL6 (gene 3569); assay: BSK_CASM3C_IL6: BioMAP Diversity Plus: CASM3C Assay for Interleukin-6 (IL6) Biomarker Activity for (AID 2283040); settings: primary human coronary artery smooth muscle cells; actives raise or lower the signal
# [11] = read-out: Tissue plasminogen activator (tPA), PLAT (gene 5327); assay: BSK_BE3C_tPA: BioMAP Diversity Plus: BE3C Assay for Tissue plasminogen activator (tPA) Biomarker Activity (AID 2283041); settings: primary human bronchial epithelial cells; actives raise or lower the signal;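 note: tPA level quantified by ELISA one day after compound addition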
# Summary of the method: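 tPA measured by ELISA 24 h after dosing human primary bronchial epithelial cells (BE3C system). Changes in either direction were fitted against DMSO. Parallel cultures were stained with SRB to flag overt cytotoxicity.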
# [12] = read-out: Interleukin-8 (IL8), CXCL8 (gene 3576); assay: BSK_CASM3C_IL8: BioMAP Diversity Plus: CASM3C Assay for Interleukin-8 (IL8) Biomarker Activity (AID 2283042); settings: primary human coronary artery smooth muscle cells; actives raise or lower the signal;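 note: IL-8 protein level quantified by ELISA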
# [13] = read-out: Human Leukocyte Antigen - DR isotype (HLADR), HLA-DRA (gene 3122); assay: BSK_CASM3C_HLADR: BioMAP Diversity Plus: CASM3C Assay for Human Leukocyte Antigen - DR isotype (HLADR) Biomarker Activity (AID 2283043); settings: primary human coronary artery smooth muscle cells; actives raise or lower the signal;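 note: cell-surface HLA-DR protein level quantified by ELISA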
# [14] = read-out: Macrophage colony-stimulating factor (MCSF), CSF1 (gene 1435); assay: BSK_CASM3C_MCSF: BioMAP Diversity Plus: CASM3C Assay for Macrophage colony-stimulating factor (MCSF) Biomarker Activity (AID 2283044); settings: primary human coronary artery smooth muscle cells; actives raise or lower the signal;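 note: M-CSF protein amount quantified by ELISA after 24 h exposure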
# [15] = read-out: Low-density lipoprotein receptor (LDLR), LDLR (gene 3949); assay: BSK_CASM3C_LDLR: BioMAP Diversity Plus: CASM3C Assay for Low-density lipoprotein receptor (LDLR) Biomarker Activity (AID 2283045); settings: primary human coronary artery smooth muscle cells; actives raise or lower the signal;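 note: LDLR protein level on the cell surface quantified by ELISA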
# [16] = read-out: Monocyte Chemoattractant Protein-1 (MCP1), CCL2 (gene 6347); assay: BSK_CASM3C_MCP1: BioMAP Diversity Plus: CASM3C Assay for Monocyte Chemoattractant Protein-1 (MCP1) Biomarker Activity (AID 2283046); settings: primary human coronary artery smooth muscle cells; actives raise or lower the signal;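 note: MCP-1 level quantified by ELISA 24 h after dosing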
# [17] = BSK_CASM3C_Proliferation: Cell Proliferation Assessment in the BioMAP Diversity Plus: CASM3C Assay (AID 2283047); settings: primary human coronary artery smooth muscle cells;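 note: sulforhodamine B total protein stain as relative cell number at 560 nm; sub-confluent cells exposed 48 h before staining; fitted both ways against DMSO so gain or loss of cell number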
# [18] = read-out: Monokine induced gamma interferon (MIG), CXCL9 (gene 4283); assay: BSK_CASM3C_MIG: BioMAP Diversity Plus: CASM3C Assay for Monokine induced gamma interferon (MIG) Biomarker Activity (AID 2283048); settings: primary human coronary artery smooth muscle cells; actives raise or lower the signal;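 note: MIG protein level measured by ELISA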
# [19] = read-out: serum amyloid A (SAA), SAA1 (gene 6288); assay: BSK_CASM3C_SAA: BioMAP Diversity Plus: CASM3C Assay for serum amyloid A (SAA) Biomarker Activity (AID 2283049); settings: primary human coronary artery smooth muscle cells; actives raise or lower the signal;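 note: SAA protein level quantified by ELISA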
# [20] = read-out: Monokine induced gamma interferon (MIG), CXCL9 (gene 4283); assay: BSK_BE3C_MIG: BioMAP Diversity Plus: BE3C Assay for Monokine induced gamma interferon (MIG) Biomarker Activity (AID 2283035); settings: primary human bronchial epithelial cells; actives raise or lower the signal
# Summary of the method: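 ELISA quantified MIG after 24 h exposure of primary bronchial epithelial cultures, analysed in both directions relative to DMSO. Cytotoxicity tracked in parallel cultures by sulforhodamine B staining.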
smiles,measurement,setting,value
Cc1cc(C2CC2)nc(Nc2ccccc2)n1,outcome,[1],inactive
same,outcome,[2],inactive
same,AC50,[3],5.17 µM (active)
same,outcome,[4],inactive
same,outcome,[5],inactive
same,outcome,[6],inactive
same,outcome,[7],inactive
same,outcome,[8],inactive
same,outcome,[9],inactive
same,outcome,[10],inactive
same,outcome,[11],inactive
same,outcome,[12],inactive
same,outcome,[13],inactive
same,outcome,[14],inactive
same,outcome,[15],inactive
same,outcome,[16],inactive
same,AC50,[17],14.4 µM (active)
same,outcome,[18],inactive
same,outcome,[19],inactive
CCOC(=O)COc1cc(-c2nn(C)c(OC(F)F)c2Cl)c(F)cc1Cl,outcome,[1],inactive
same,outcome,[2],inactive
same,outcome,[3],inactive
same,outcome,[4],inactive
same,outcome,[6],inactive
same,outcome,[7],inactive
same,outcome,[9],inactive
same,outcome,[10],inactive
same,outcome,[11],inactive
same,outcome,[12],inactive
same,outcome,[13],inactive
same,outcome,[14],inactive
same,outcome,[15],inactive
same,outcome,[16],inactive
same,outcome,[17],inactive
same,outcome,[18],inactive
same,outcome,[19],inactive
CC(C)[C@H](C(=O)O[C@H](C#N)c1cccc(Oc2ccccc2)c1)c1ccc(Cl)cc1,outcome,[1],inactive
same,outcome,[2],inactive
same,outcome,[3],inactive
same,AC50,[4],2.95 µM (active)
same,outcome,[5],inactive
same,outcome,[6],inactive
same,outcome,[7],inactive
same,AC50,[9],5.23 µM (active)
same,outcome,[10],inactive
same,outcome,[11],inactive
same,outcome,[12],inactive
same,outcome,[13],inactive
same,outcome,[14],inactive
same,outcome,[15],inactive
same,outcome,[16],inactive
same,AC50,[17],9.47 µM (active)
same,outcome,[18],inactive
same,outcome,[19],inactive
FC(F)C(F)(F)OCC(Cn1cncn1)c1ccc(Cl)cc1Cl (centres undefined),AC50,[1],31.7 µM (active)
same,outcome,[2],inactive
same,AC50,[3],29.8 µM (active)
same,AC50,[4],29.7 µM (active)
same,outcome,[20],inactive
same,outcome,[6],inactive
same,outcome,[7],inactive
same,outcome,[8],inactive
same,outcome,[9],inactive
same,outcome,[10],inactive
same,outcome,[11],inactive
same,outcome,[12],inactive
same,outcome,[13],inactive
same,outcome,[14],inactive
same,outcome,[15],inactive
same,outcome,[16],inactive
same,outcome,[17],inactive
same,outcome,[18],inactive
same,outcome,[19],inactive
CCOP(=S)(OCC)Oc1cc(C)nc(C(C)C)n1,outcome,[1],inactive
same,outcome,[2],inactive
same,outcome,[3],inactive
same,outcome,[4],inactive
same,outcome,[5],inactive
same,outcome,[6],inactive
same,outcome,[7],inactive
same,outcome,[8],inactive
same,outcome,[9],inactive
same,outcome,[10],inactive
same,outcome,[11],inactive
same,outcome,[12],inactive
same,outcome,[13],inactive
same,outcome,[14],inactive
same,outcome,[15],inactive
same,outcome,[16],inactive
same,AC50,[17],14.3 µM (active)
same,outcome,[18],inactive
same,outcome,[19],inactive
CCc1cccc(CC)c1N(COC)C(=O)CCl,outcome,[1],inactive
same,outcome,[2],inactive
same,AC50,[3],33.4 µM (active)
same,AC50,[4],15.3 µM (active)
same,AC50,[5],31.8 µM (active)
same,outcome,[6],inactive
same,outcome,[7],inactive
same,outcome,[8],inactive
same,outcome,[9],inactive
same,outcome,[10],inactive
same,outcome,[11],inactive
same,outcome,[12],inactive
same,outcome,[13],inactive
same,outcome,[14],inactive
same,outcome,[15],inactive
same,outcome,[16],inactive
same,outcome,[17],inactive
same,outcome,[18],inactive
same,outcome,[19],inactive
CC(COc1ccc(Oc2ccccc2)cc1)Oc1ccccn1 (centres undefined),outcome,[1],inactive
same,outcome,[2],inactive
same,outcome,[3],inactive
same,outcome,[4],inactive
same,outcome,[6],inactive
same,outcome,[7],inactive
same,AC50,[8],17.8 µM (active)
same,outcome,[9],inactive
same,outcome,[10],inactive
same,outcome,[11],inactive
same,outcome,[12],inactive
same,outcome,[13],inactive
same,outcome,[14],inactive
same,outcome,[15],inactive
same,outcome,[16],inactive
same,AC50,[17],31.8 µM (active)
same,outcome,[18],inactive
same,outcome,[19],inactive
